# In PubChem BioAssay (Tox21):
# Records with an inconclusive call do not appear. A call without a number means that no potency is given here. A number with no mark means an inactive call. The source made the active and inactive calls. Calls come from the whole dose curve; as a rule, active = well fitted cell-killing curve with a large enough effect in the repeat runs; inconclusive = weak or mixed curves, or effect the other way; inactive = flat fitted curve, though single readings scatter.
# Legend:
# [1] = cAMP Responsive Elements (CRE) small molecule antagonists, cell-based qHTS assay: qHTS cell viability counter screen (AID 2060913); conditions: CRE-bla HEK293T viability, CellTiter-Glo luminescence, 5 h; series mostly up to 92.4 µM; note: nearly all actives have a fitted effect of over 40% in size
# Outline: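 HEK293T CRE-bla, 2,000 cells/well, 18 h preincubation; cpd in DMSO + NKH477 0.25 uM final, 3 h 37 C/5% CO2; LiveBLAzer 2 h RT, then CellTiter-Glo 30 min RT, luminescence.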
# [2] = cAMP Responsive Elements (CRE) small molecule agonists, cell-based qHTS assay: qHTS cell viability counter screen (AID 2060914); conditions: CRE-bla HEK293T viability, CellTiter-Glo luminescence, 5 h; series mostly up to 92.4 µM; note: potency is the fitted concentration of half-maximal effect;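 note: viability read after 3 h of compound exposure; nearly all actives have a fitted effect of over 50% in size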
# Outline: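 HEK 293T CRE-bla; DMEM + 10% dialyzed FBS, 25 mM HEPES; 18 h pre-incubation; compound 3 h, 37 °C/5% CO2; CellTiter-Glo added after reporter read; luminescence after 30 min RT.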
Structure (SMILES),Potency [1],Potency [2],"viability change, negative = cytotoxic [1]","activity change, negative = cytotoxicity [2]"
COC(=O)C1=C(C)NC(COC(N)=O)=C(C(=O)OC(C)C)C1c1cccc(Cl)c1Cl (stereo not drawn),inactive,inactive,–,–
CC(C)(C)c1cccc(C(C)(C)C)c1O,inactive,inactive,–,–
CC1=C(O)C(=O)C(C)O1 (stereo not drawn),inactive,inactive,–,–
NC1[C@H]2CN(c3nc4c(cc3F)c(=O)c(C(=O)O)cn4-c3ccc(F)cc3F)C[C@@H]12 (stereo partly drawn),inactive,inactive,–,–
COC(=O)C1=C(C)NC(C)=C(C(=O)OC)C1c1ccccc1[N+](=O)[O-],inactive,inactive,–,–
CC(O)C(CO)C(C)O (stereo not drawn),inactive,inactive,–,–
COC(=O)c1ccccc1OC,inactive,inactive,–,–
NC12CC3CC(CC(C3)C1)C2,inactive,inactive,–,–
C#C[C@]1(O)CC[C@H]2[C@@H]3CCc4cc(O)ccc4[C@H]3CC[C@@]21C,inactive,inactive,–,–
CCCCCCCC/C=C/CCCCCCCC1=NCCN1CCO,inactive,inactive,–,–
CCCCC/C=C/C=C/C=O,inactive,inactive,–,–
Cc1ccc([N+](=O)[O-])c(C)c1,inactive,inactive,–,–
CNC(=S)NN,inactive,inactive,–,–
CC(C)(C)CC(C)(C)c1ccc(O)c(-n2nc3ccccc3n2)c1,inactive,9.69 µM (active),–,–
OC[C@@H](O)[C@H](O)[C@@H](O)[C@@H](O)CO,inactive,inactive,–,–
C=C[C@@]1(C)CC(=O)[C@]2(O)[C@@]3(C)[C@@H](O)CCC(C)(C)[C@@H]3[C@H](O)[C@H](OC(C)=O)[C@@]2(C)O1,inactive,inactive,–,–
Cc1ccc(Nc2c(F)cccc2Cl)c(CC(=O)O)c1,inactive,inactive,–,–
CCC(CO)(CO)[N+](=O)[O-],inactive,inactive,–,–
Nc1ccc(O)cc1,inactive,inactive,–,–
CCN(C(=O)N(CC)c1ccccc1)c1ccccc1,inactive,inactive,–,–
CC(C)c1ccc(C(=O)N=C(N)N)cc1S(C)(=O)=O,inactive,inactive,–,–
CCCCNc1ccc(NCCCC)c2c1C(=O)c1ccccc1C2=O,–,–,6.2% [at 18.9 µM],-7.45% [at 18.9 µM]
C[C@@H](O)[C@H]1C(=O)N2C(C(=O)O)=C(SCCN=CN)C[C@H]12,inactive,inactive,–,–
CC(=O)CC(N)=O,inactive,inactive,–,–
CCOc1nc(F)cc2nc(S(=O)(=O)Nc3c(Cl)cccc3C(=O)OC)nn12,inactive,inactive,–,–

Structure (SMILES),Potency [1],Potency [2],"viability change, negative = cytotoxic [1]","activity change, negative = cytotoxicity [2]"
Cc1ccc(OC(=O)c2ccccc2O)cc1,inactive,inactive,–,–
NC(N)=NCCN1CCCCCCC1,–,–,0.247% [at 0.349 µM],-6.13% [at 0.349 µM]
Cc1occc1S,inactive,inactive,–,–
O=[N+]([O-])C1(Br)COCOC1,inactive,inactive,–,–
CCn1ccnc1CC1COc2ccccc2O1 (stereo not drawn),inactive,inactive,–,–
C=C(C)C(=O)OCCN(CC)CC,inactive,inactive,–,–
CSc1nnc(C(C)(C)C)c(=O)[nH]1,inactive,inactive,–,–
CC(C)OC(=O)c1ccccc1C(=O)OC(C)C,inactive,inactive,–,–
N=C(N)c1ccc2cc(OC(=O)c3ccc(N=C(N)N)cc3)ccc2c1,inactive,inactive,–,–
COc1cc(NCc2ccc3nc(N)nc(N)c3c2C)cc(OC)c1OC,inactive,inactive,–,–
CCOC(=O)/C=C(C)/C=C/C=C(C)/C=C/c1c(C)cc(OC)c(C)c1C,inactive,inactive,–,–
CCCCCCCCCCCCCCCCBr,–,–,-5.25% [at 18.9 µM],6.55% [at 18.9 µM]
O=C(CS)OCCOC(=O)CS,inactive,inactive,–,–
CC1CCC(=O)C1=O (stereo not drawn),inactive,inactive,–,–
O=C(O)c1c(Cl)cccc1Cl,inactive,inactive,–,–
C=C(C)c1cccc(C(C)(C)N=C=O)c1,inactive,inactive,–,–
OCCOCCOCCOCCO,inactive,inactive,–,–
O=C(O)CCCCCCC(=O)O,inactive,inactive,–,–
CC(C)(C)NC(=O)[C@@H]1CN(Cc2cccnc2)CCN1C[C@@H](O)C[C@@H](Cc1ccccc1)C(=O)N[C@H]1c2ccccc2C[C@H]1O,inactive,inactive,–,–
c1cc2c3c(c1)ccc1cccc(c13)C2,inactive,inactive,–,–
[O-]/[N+](=N\O)c1ccccc1,inactive,inactive,–,–
CCc1c(C)cc(N)c(CC)c1N,inactive,inactive,–,–
COc1cc2c(cc1OC)C(C(C(=O)N(CCc1ccc(OC)c(OC)c1OC)CCc1ccc(OC)c(OC)c1OC)c1ccccc1)=NCC2 (stereo not drawn),inactive,inactive,–,–
CCOC(=O)CC(=O)c1ccccc1,inactive,inactive,–,–
